Measured values from PubChem BioAssay (EPA / NIEHS).
Records with an inconclusive call do not appear. Activity calls are given as the source filed them. Rule for the calls: active = hit-call score of the fitted dose curve at least 0.9, where 1 is the maximum; inconclusive = response in the unintended direction; inactive = score below 0.9.

Biological target: human Thromboxane A2 Receptor (TXA2), TBXA2R (gene 6915) (UniProt P21731)
Experiment: NVS_GPCR_hTXA2: NovaScreen (NVS) G Protein-Coupled Receptor Assay for human Thromboxane A2 Receptor (TXA2) (AID 2283282);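 note: actives reduce bound radioligand signal relative to DMSO baseline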
Description: NVS_GPCR_hTXA2 is a biochemical, single-readout assay that uses extracted gene-proteins from Human platelets in a cell-free assay. Measurements were taken 1 hour after chemical dosing in a 96-well plate.NVS_GPCR_hTXA2 is one of one assay component(s) measured or calculated from the NVS_GPCR_hTXA2 assay. It is designed to make measurements of radioligand binding, a form of binding reporter, as detected with scintillation counting signals by Filter-based radiodetection technology.Data from the assay component NVS_GPCR_hTXA2 was analyzed into 1 assay endpoint. This assay endpoint, NVS_GPCR_hTXA2, was analyzed in the positive analysis fitting direction relative to DMSO as the negative control and baseline of activity. Using a type of binding reporter, loss-of-signal activity can be used to understand changes in the binding as they relate to the gene TBXA2R. Furthermore, this assay endpoint can be referred to as a primary readout, because the performed assay has only produced 1 assay endpoint. To generalize the intended target to other relatable targets, this assay endpoint is annotated to the gpcr intended target family, where the subfamily is rhodopsin-like receptor.
Binding assays used specific radioligands (tritiated, iodinated) with non-radioactive competitive displacement ligands in agonist or antagonist protocols (as indicated) and various reference compounds and inhibitors to titrate specific binding to receptors and transporters. Most enzyme assays (CYPs, kinases, phosphatases, proteases, HDACs) used recombinant protein and specific substrates (fluorescence mostly, some colorimetric and radioactive) and inhibitors, followed by a biochemical separation of substrate and product. All assays for the biochemical HTS were initially run in duplicate at a single concentration (10 uM for CYP450 assays and 25 uM for all others). […] Each assay was run with positive and negative controls, and concurrent controls on every plate. The follow-up (secondary) screen tested active chemical-pairs in concentration series, as well as a few additional assays not tested in the primary screen, some selected negative inactives, and several cases re-run in the concentration series for confirmatory purposes.

human Thromboxane A2 Receptor (TXA2), TBXA2R (gene 6915), sequence (P21731 whole entry, looked up): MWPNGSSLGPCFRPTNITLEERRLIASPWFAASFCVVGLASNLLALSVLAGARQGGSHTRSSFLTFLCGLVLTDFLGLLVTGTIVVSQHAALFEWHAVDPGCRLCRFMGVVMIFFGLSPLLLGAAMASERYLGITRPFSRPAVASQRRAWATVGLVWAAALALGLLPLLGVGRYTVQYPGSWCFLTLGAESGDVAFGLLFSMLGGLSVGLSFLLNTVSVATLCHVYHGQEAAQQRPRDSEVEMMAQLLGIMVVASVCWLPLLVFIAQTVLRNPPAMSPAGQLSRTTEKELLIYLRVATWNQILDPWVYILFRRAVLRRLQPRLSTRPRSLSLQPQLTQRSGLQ

| SMILES | outcome | AC50 |
| --- | --- | --- |
| CCOC(C=C(C)CCC=C(C)C)OCC | inactive | – |
| O=C(c1ccccc1)c1ccc(O)cc1O | inactive | – |
| Oc1ccc2c(c1)CCC2 | inactive | – |
| CCN(CC)c1ccc(C=O)c(O)c1 | inactive | – |
| O=C=Nc1cccc2c(N=C=O)cccc12 | – | 0.672 µM (active) |
| CC(=O)c1ccccc1N | inactive | – |
| CCOCN(C(=O)CS(=O)(=O)O)c1c(C)cccc1CC | inactive | – |
| CCN(CC)c1ccc2c(c1)Oc1cc(N(CC)CC)ccc1C21OC(=O)c2ccccc21 | inactive | – |
| CCN(CC)c1ccc(C=O)cc1 | – | 4.65 µM (active) |
| c1ccc(C[P+](c2ccccc2)(c2ccccc2)c2ccccc2)cc1 | inactive | – |
| O=C1c2c(O)ccc(Nc3ccc(CCO)cc3)c2C(=O)c2c([N+](=O)[O-])ccc(O)c21 | inactive | – |
